Screens deposited in PubChem BioAssay by several laboratories.
NR3A LBD binder = NR3A (human) ligand-binding domain modulation; NR3A LBD differential scanning fluorimetry, Tm shift; 0% = protein alone, 100% = glycine-bound protein; 340,000 tested, 2.5% active; Tm shift relative to glycine control, % at 25 µM;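 active means melting temperature shift of at least 10% of the positive control shift, at one fixed dose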
FAS TE block = blocks the thioesterase domain of human fatty acid synthase; inhibition, % at 15 µM; recombinant FAS-TE, OMFH fluorogenic substrate, fluorescence endpoint; 360,000 tested, 0.67% active; AID 602261;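 active means compounds whose normalised, plate-corrected inhibition of enzyme fluorescence in the single-dose primary screen is 50% or more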;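 further: 0% = DMSO with enzyme and 100% = substrate without enzyme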
sPLA2-III inh = Blocks human group III sPLA2 activity; inhibition, % at 12.2 µM; 370,000 tested, 0.56% active; QFRET BODIPY PC-A2 liposome hydrolysis, fluorescence;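 active means inhibition above mean plus 3 SD of compounds lying within the high and low control bounds, cut at about 19% in these data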;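 further: 0% = median of test compound wells and 100% = no enzyme DMSO wells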
ADAM17 inh = inhibitors of human ADAM17. P78536. AID 720648. recombinant ADAM17, EDANS/DABCYL FRET peptide cleavage. inhibition, % at 6.95 µM. 370,000 tested, 0.83% active;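 active means inhibition above the mean of compounds lying between control limits plus 3 SD, set per campaign, cut at about 8.5% in these data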;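 further: 0% = DMSO-only wells as the low control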
Target sequence (P78536 215-824 limits assumed): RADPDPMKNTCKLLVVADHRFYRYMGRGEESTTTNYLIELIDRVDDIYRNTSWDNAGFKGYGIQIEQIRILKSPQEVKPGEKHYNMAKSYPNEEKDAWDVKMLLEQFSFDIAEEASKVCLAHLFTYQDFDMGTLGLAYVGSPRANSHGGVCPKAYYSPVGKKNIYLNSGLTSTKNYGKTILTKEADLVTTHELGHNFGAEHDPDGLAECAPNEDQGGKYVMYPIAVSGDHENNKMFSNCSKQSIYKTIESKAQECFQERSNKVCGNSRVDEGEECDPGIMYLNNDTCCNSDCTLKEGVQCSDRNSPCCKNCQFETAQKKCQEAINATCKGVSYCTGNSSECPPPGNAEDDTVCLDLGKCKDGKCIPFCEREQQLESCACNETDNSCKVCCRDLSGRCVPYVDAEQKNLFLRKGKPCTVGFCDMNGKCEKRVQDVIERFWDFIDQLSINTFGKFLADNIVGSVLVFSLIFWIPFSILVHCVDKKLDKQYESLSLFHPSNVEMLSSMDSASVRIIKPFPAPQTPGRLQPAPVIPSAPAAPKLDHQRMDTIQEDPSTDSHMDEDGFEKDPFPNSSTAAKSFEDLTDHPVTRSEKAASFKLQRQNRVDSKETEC
ADAM10 inh = ADAM10 inhibition, QFRET primary screen; inhibition, % at 7 µM; 370,000 tested, 0.62% active; recombinant ADAM10, EDANS/DABCYL FRET peptide cleavage, 3 h; AID 720582;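 active means inhibition above a per-campaign cutoff equal to the mean of compounds falling between control-based bounds plus 3 SD, cut at about 20% in these data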;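 further: 0% = DMSO wells while the 100% control is not disclosed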
ADAM10 counter = ADAM10 inhibition, counter-screen for ADAM17 exosite hits. recombinant ADAM10, EDANS/DABCYL FRET peptide cleavage, 3 h. AID 743256. 2,900 tested, 47% active. shares compounds with ADAM17 inh. inhibition, % at 6.95 µM;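 active means mean inhibition over the triplicate runs exceeds the activity threshold set in the earlier primary screen, cut at about 20% in these data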;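 further: 0% = DMSO wells and 100% = marimastat wells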
ADAM17 confirm = confirmation of inhibitors of human ADAM17; 2,900 tested, 65% active; shares compounds with ADAM17 inh; recombinant ADAM17, EDANS/DABCYL QFRET peptide cleavage; inhibition, % at 6.95 µM; AID 743257;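 active means mean inhibition across replicates above the hit cutoff set in the primary screen, cut at about 8.5% in these data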;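 further: 0% = DMSO wells and 100% = marimastat wells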
Active calls of the source: *; · = no result given. Shown are actives, neighbours in structure and some others; about 4.3% of the full set was active somewhere.

SMILES | NR3A LBD binder | FAS TE block | sPLA2-III inh | ADAM17 inh | ADAM10 inh | ADAM10 counter | ADAM17 confirm
CCOC(=O)CC[C@@]1(C(=O)OCC)C[C@@H](CC(=O)NCc2cccs2)C(=O)N2CCCC=C21 | · | · | 5.3 | -1.7 | -6.5 | · | ·
CCOC(=O)c1nc(Nc2ccccc2)c2ccccc2n1 | -1.1 | -3.8 | -4.8 | -0.5 | 3.0 | · | ·
O=C(c1c(Cl)nc2sccn12)N1CCN(c2cccc(Cl)c2)CC1 | -0.1 | 6.2 | 10.3 | 9.1* | 9.9 | -8.2 | -1.5
C=CCC[C@@H](Cc1ccc(F)cc1)C(=O)OC[C@@H]1CCCN1C(=O)[C@@H](CC=C)CC(=O)N[C@@H](CO)Cc1ccccc1 | -7.6 | 47.8 | -28.1 | 9.1* | 19.7 | 11.5 | 9.3*
Cc1ccc(CSc2nnc(-c3cc(-c4ccc(C)cc4)n[nH]3)n2N)cc1 | · | · | -0.2 | 4.7 | -8.8 | · | ·
COC(=O)[C@]12C[C@H](CC(=O)N3CCN(C(=O)c4ccco4)CC3)C(=O)N(Cc3cccc4ccccc34)C1=C[C@H](C(C)C)O[C@@H]2C1CC1 | · | · | -9.9 | -2.6 | 6.1 | · | ·
COC(=O)C1CN(Cc2cn(CCOC(C)=O)nn2)CCS(=O)(=O)N1Cc1ccc(F)cc1 (configuration not stated) | · | · | 1.4 | -0.2 | 6.2 | · | ·
COc1cc2c(cc1OC)CSC1C(=O)N(C)C(SC2)C(=O)N1C | · | · | -1.2 | 3.2 | 2.2 | · | ·
O=C(Nc1ccc2oc(-c3cccnc3)nc2c1)c1cccnc1 | -2.8 | -7.9 | 3.6 | -5.0 | -18.6 | · | ·
COC(=O)[C@]12C[C@H](CC(=O)NCCCN3CCCC3=O)C(=O)N(CCC3=CCCCC3)C1=C[C@H](C(C)C)O[C@@H]2C1CC1 | · | · | -5.8 | -0.8 | 5.8 | · | ·
O=C(NCc1ccccc1)C1=C[C@H](c2ccc(C(F)(F)F)cc2)C[C@H](OCc2ccc(CO)cc2)O1 | -0.5 | 28.4 | -0.8 | 14.5* | 17.1 | 19.0 | 7.0
CC(C)(c1ccccc1)c1ccc(OCCn2cnc3ccccc3c2=O)cc1 | 21.5* | 33.1 | -3.8 | 9.6* | 15.8 | 27.5* | 14.7*
CCCN1C/C(=C/c2ccc3c(c2)OCO3)C(=O)/C(=C/c2ccc3c(c2)OCO3)C1 | -2.0 | -2.3 | 0.8 | 10.3* | -6.5 | 4.0 | 27.6*
CC(Oc1ccc(Cl)cc1Cl)c1ccnc(N)n1 (configuration not stated) | -0.8 | 1.7 | 7.6 | 9.2* | 16.3 | 2.2 | 3.4
COc1ccc(CNC(=O)C2(CC3CC(c4ccccc4)=NO3)CCN(C(=O)C3(C)CC3)CC2)cc1 (configuration not stated) | -0.6 | -5.9 | 0.3 | 8.7* | 6.5 | 0.7 | 5.3
C/C(CC(=O)Nc1ccc(Br)cc1)=N\NC(=O)c1cccc(O)c1 | -1.1 | -1.6 | -31.5 | 10.0* | 5.4 | 0.1 | 1.9
O=C1CCC[C@H]2C[C@H](NCc3cccs3)CC[C@]23CCCN13 | · | · | 2.0 | -0.3 | 1.9 | · | ·
Cc1ccc(NC(=O)c2ccc(C)cc2)cc1 | -10.9 | -6.7 | 8.3 | -3.0 | -9.0 | · | ·
O=C1NC[C@H](Cc2ccc(O)cc2)N(C[C@@H]2CCCN2C[C@H](Cc2ccc(O)cc2)N2C[C@H](Cc3ccccc3)N(CCc3ccccc3)C(=O)C2=O)C1=O | · | 3.2 | -16.2 | 10.2* | 8.4 | -3.8 | 2.3
CN1NC(=O)c2ccccc2NC1=S | · | · | 5.1 | -1.6 | -2.7 | · | ·
CC(=O)NC(c1cccs1)c1cc([N+](=O)[O-])c2cccnc2c1O (configuration not stated) | -7.0 | 10.9 | 16.2 | 10.6* | 14.9 | 36.4* | 18.9*
CS(=O)(=O)c1ccc(NC(=O)c2cccc(-n3cnnn3)c2)cc1 | -7.0 | 1.1 | -0.9 | -0.3 | -5.0 | · | ·
COc1ccc(-c2c(-c3ccc(OCC(=O)NN)cc3O)n[nH]c2C(F)(F)F)cc1 | -4.8 | 3.4 | -21.8 | 12.1* | 18.8 | 10.0 | 8.2
CCOC(=O)C1=C(c2ccccc2)NC(=S)NC1c1ccc(C)c([N+](=O)[O-])c1 (configuration not stated) | -6.8 | 18.5 | 5.3 | 2.1 | 5.5 | · | ·
CCOC(=O)c1ccc(NC(=S)NCc2ccc(F)cc2)cc1 | 6.6 | 13.5 | -15.1 | 12.1* | 18.2 | 13.7 | 10.2*
SMILES | NR3A LBD binder | FAS TE block | sPLA2-III inh | ADAM17 inh | ADAM10 inh | ADAM10 counter | ADAM17 confirm
Cc1ccc(S(=O)(=O)CNC(=S)c2cccc(Cl)c2)cc1 | 0.4 | -1.8 | 10.9 | 11.3* | 19.4 | 48.5* | 26.1*
COC(=O)c1cc(NS(=O)(=O)c2ccc(N3CCCCCC3)c([N+](=O)[O-])c2)cc(C(=O)OC)c1 | 9.3 | 7.9 | -56.5 | 4.1 | 1.3 | · | ·
Cc1cccc(C(=O)N(CCc2ccccc2)Cc2ccccc2)c1[N+](=O)[O-] | -1.8 | 25.5 | -5.0 | 8.8* | 14.0 | 27.9* | 13.0*
O=C(CC1SC(=O)N(c2ccccc2)C1=O)Nc1ccccc1 (configuration not stated) | -20.1 | -2.8 | -8.3 | 9.3* | 11.8 | 1.0 | 16.0*
C[C@@H]1CC=C[C@H]2[C@H]1C(=O)N(Cc1ccccc1)[C@H]2c1ccc(-c2ccoc2)cc1F | -2.4 | 17.5 | -5.5 | 12.6* | 17.9 | 10.2 | 8.2
Cc1cc(Oc2ccccc2)nc(SCC(=O)Nc2ccc(Cl)c(Cl)c2)n1 | 2.6 | 35.1 | -25.3 | 13.5* | 18.9 | 17.0 | 11.9*
Cc1cccc(C(=O)Nc2cccc(C(=O)N/N=C/c3ccncc3)c2)c1 | 0.2 | -3.7 | 0.4 | -2.2 | -1.8 | · | ·
CN(CCc1ccccn1)C(=O)c1ccc(Sc2ccccc2Cl)c([N+](=O)[O-])c1 | · | · | 7.3 | 0.6 | -4.6 | · | ·
O=C(N/C(=C\c1ccc([N+](=O)[O-])cc1)C(=O)N1CCOCC1)c1ccccc1 | -1.6 | -1.3 | 2.6 | -1.0 | -5.0 | · | ·
CCOc1ccc(S(=O)(=O)Nc2ccc(F)cc2)c(C)c1C | -15.5 | 15.8 | -26.8 | 9.5* | 17.6 | 16.7 | 12.0*
O=C(/C=C/c1ccc(Br)cc1)c1ccc(NC2=NCCCS2)cc1 | -7.0 | 7.2 | -15.9 | 8.8* | 14.0 | 25.7* | 13.0*
CCc1noc2cc(-c3ccccc3)n(C)c(=O)c12 | · | · | 0.0 | 0.3 | 5.1 | · | ·
O=C(NCCc1ccccc1Cl)[C@@H]1CCCN1C(=O)[C@@H](NS(=O)(=O)c1ccc(F)cc1F)c1ccccc1 | · | · | -18.2 | 2.9 | 5.5 | · | ·
